High-throughput results: PubChem, several laboratories
An excerpt weighted towards active compounds, which were near 4.9% of everything screened.
NALP1 yeast inh: inhibitors of NALP1 inflammasome in yeast; inhibition, % at 10 µM; S. cerevisiae NALP1/ASC/caspase-1 growth, X-gal OD620, 72 h; hit rate 0.61% among 280,000; in the data active = inhibition mostly above about 24%, no sharp cut-off; inactive = mostly below about 32%
tim10-1 inh: tim10-1 yeast growth inhibition; S. cerevisiae tim10-1 ts strain growth, BacTiter-Glo, 24 h; inhibition, % at 20 µM; hit rate 2.2% among 330,000;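 active = inhibition of at least 40%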;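 also: mutant grown at 25 °C; 0% = DMSO wells with yeast and 100% = wells holding no yeast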
SKKanGAS inh: SKKanGAS growth inhibition; S. pyogenes SKKanGAS, kanamycin growth, BacTiter-Glo, 6 h; inhibition, % at 7.5 µM; hit rate 1.3% among 300,000; AID 1662;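 active = mean replicate score, as percent of positive control median, at least 50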;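 also: strain carries kanamycin resistance gene driven by streptokinase promoter and grows in 40 µg/ml kanamycin; loss of luminescence reflects streptokinase promoter inhibition or plain growth inhibition; 0% = median of DMSO wells and 100% = positive control at its reference dose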
tim23-1 inh: tim23-1 yeast growth inhibition. S. cerevisiae tim23-1 growth, BacTiter-Glo luminescence, 24 h. inhibition, % at 20 µM. hit rate 1.3% among 330,000;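 active = growth inhibition of the mutant yeast at or above 50%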;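 also: temperature-sensitive mutant grown at 25 °C; plate controls were DMSO-treated mutant yeast for no effect and medium wells lacking yeast for full effect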
NLRP3 yeast inh: blocks the NALP3 inflammasome reconstituted in yeast. Yeast reconstituted NLRP3/ASC/caspase-1, beta-gal luminescence, 24 h. inhibition, % at 10 µM. hit rate 0.39% among 330,000;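 active = inhibition of 50% or more; inactive = inhibition below 50%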;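 also: plate controls were induced DMSO wells for no effect and uninduced yeast grown without galactose for full effect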
TIM10 inh: TIM10 yeast growth inhibition; S. cerevisiae TIM10 strain growth, BacTiter-Glo luminescence, 24 h; inhibition, % at 10 µM; hit rate 1.4% among 330,000; AID 463195;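 active = inhibition of 40% or more at the single tested concentration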;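 also: wild-type TIM10 isogenic control strain grown at permissive 25 °C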
TIM10 conf: confirmation of TIM10 yeast growth inhibitors; shares compounds with TIM10 inh; S. cerevisiae tim10 strain growth, BacTiter-Glo luminescence, 24 h; inhibition, % at 10 µM; hit rate 63% among 4,600;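 active = inhibition of yeast growth at or above a set limit in either of two replicates at 10 µM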;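 also: this counterscreen used the strain with wild-type TIM10; 0% = yeast with DMSO and 100% = medium wells lacking yeast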
An asterisk follows results filed as active.

For O=C(c1cc(-c2cccc(Cl)c2)on1)N1CCN(c2ccccc2)CC1 the results were NALP1 yeast inh 9, tim10-1 inh 3, SKKanGAS inh -1, tim23-1 inh 20, NLRP3 yeast inh 11 and TIM10 inh 32.
C=CCNC(=O)CN1N=C(c2ccc(C)cc2)CCC1=O was read as NALP1 yeast inh 18, tim10-1 inh -5, SKKanGAS inh -2, tim23-1 inh 12, NLRP3 yeast inh 18 and TIM10 inh 12.
Screening C/C=C(\C)C(=O)OC1c2c(ccc3ccc(=O)oc23)OC(C)(C)C1OC(C)=O (configuration not stated) returned NALP1 yeast inh 1, tim10-1 inh 29, SKKanGAS inh 2, tim23-1 inh 43, NLRP3 yeast inh 10, TIM10 inh 48* and TIM10 conf 29*.
CCC(C)NC(=O)Cn1nc(Cc2ccncc2)c2ccccc2c1=O (configuration not stated) was read as NALP1 yeast inh 22, tim10-1 inh 10, SKKanGAS inh -1, tim23-1 inh 18, NLRP3 yeast inh 6 and TIM10 inh -11.
Screening O=[N+]([O-])c1cc([N+](=O)[O-])c2c(=Nc3ccccc3)n(-c3ccccc3)n(O)c2c1 returned NALP1 yeast inh -12, tim10-1 inh 18, SKKanGAS inh 30, tim23-1 inh 48, NLRP3 yeast inh 20, TIM10 inh 50* and TIM10 conf 66*.
Cc1cccc(Cn2ccc(NC(=O)c3ccc4c(c3)OCO4)n2)c1 was read as NALP1 yeast inh -15, tim10-1 inh 33, SKKanGAS inh -9, tim23-1 inh 37, NLRP3 yeast inh 10, TIM10 inh 40* and TIM10 conf 34*.
CCn1c(O)c(C=NCc2cccs2)c(=O)n(CC)c1=S was read as NALP1 yeast inh 6, tim10-1 inh 39, SKKanGAS inh 0, tim23-1 inh 43, NLRP3 yeast inh 17, TIM10 inh 42* and TIM10 conf 7.
For CC1=NN(/C(=N\c2nnc(C)s2)Nc2ccc(C(C)(C)C)cc2)[C@H](c2ccc(C)cc2)S1 the results were NALP1 yeast inh 1, tim10-1 inh 34, SKKanGAS inh 58*, tim23-1 inh 50, NLRP3 yeast inh 12, TIM10 inh 52* and TIM10 conf 16.
`O=C(Nc1ccccc1N1CCOCC1)c1cc(=O)[nH]c2ccccc12` gave tim10-1 inh -1, tim23-1 inh 2, NLRP3 yeast inh 4 and TIM10 inh -4.
`CCCn1c(N)c(C(=O)CSc2nc(C3CC3)n(-c3ccccc3)n2)c(=O)[nH]c1=O` gave tim10-1 inh -3, tim23-1 inh -15, NLRP3 yeast inh -4 and TIM10 inh -7.
For CC(=O)c1ccc(N2CCN(C(=S)NCc3ccco3)CC2)cc1 the results were NALP1 yeast inh 5, tim10-1 inh 1, SKKanGAS inh -1, tim23-1 inh 8, NLRP3 yeast inh 2 and TIM10 inh 4.
O=[N+]([O-])c1ccc(Sc2n[nH]c(-c3ccccc3)n2)nc1 was read as NALP1 yeast inh 20, tim10-1 inh 22, SKKanGAS inh -6, tim23-1 inh 24, NLRP3 yeast inh 18, TIM10 inh 45* and TIM10 conf 12.
O=C(N=Nc1c(O)[nH]c2ccc(Br)cc12)c1ccccc1-n1cccc1 was read as NALP1 yeast inh -2, tim10-1 inh 32, SKKanGAS inh 7, tim23-1 inh 30, NLRP3 yeast inh 11, TIM10 inh 48* and TIM10 conf 35*.
For O=C(Nc1cccc(F)c1)c1cccnc1 the results were NALP1 yeast inh -8, tim10-1 inh -36, SKKanGAS inh -3, tim23-1 inh 14, NLRP3 yeast inh 0 and TIM10 inh 10.
For Cc1ccc(NC(=O)c2ccccc2OCC(=O)c2ccccc2)cc1 the results were NALP1 yeast inh -2, tim10-1 inh 30, SKKanGAS inh 2, tim23-1 inh 14, NLRP3 yeast inh -10 and TIM10 inh 30.
`CC(Oc1ccccc1)C(=O)Nc1cccc(NC(=O)c2ccco2)c1` (configuration not stated) gave tim10-1 inh 21, SKKanGAS inh -2, tim23-1 inh 17, NLRP3 yeast inh -11 and TIM10 inh 8.
Cc1ccc(C(=O)N(c2c(C)n(C)n(-c3ccccc3)c2=O)C(C)C)cc1 was read as NALP1 yeast inh 2, tim10-1 inh 7, SKKanGAS inh -5, tim23-1 inh -3, NLRP3 yeast inh 6 and TIM10 inh -3.
